Assay outcomes from PubChem.
Compounds with a hit are over-represented: about 2.7% of the library has one in this group of screens.
12-LOX inh = Primary qHTS assay for inhibitors of human arachidonate 12S-lipoxygenase (ALOX12): Round 2. purified 12hLO, xylenol orange hydroperoxide absorbance. AID 1671190, 2021. Polyunsaturated fatty acid lipoxygenase ALOX12 (Homo sapiens), P18054. Potency, µM (series often up to 108 µM), for the others: top-dose activity change, negative = inhibition, most hits filed as inhibitors. 1.1% of 580,000 active; note: potency is the fitted concentration of half-maximal effect; % is set by controls: 0 for no effect and ±100 for the full control effect
Target sequence (P18054 whole entry, looked up): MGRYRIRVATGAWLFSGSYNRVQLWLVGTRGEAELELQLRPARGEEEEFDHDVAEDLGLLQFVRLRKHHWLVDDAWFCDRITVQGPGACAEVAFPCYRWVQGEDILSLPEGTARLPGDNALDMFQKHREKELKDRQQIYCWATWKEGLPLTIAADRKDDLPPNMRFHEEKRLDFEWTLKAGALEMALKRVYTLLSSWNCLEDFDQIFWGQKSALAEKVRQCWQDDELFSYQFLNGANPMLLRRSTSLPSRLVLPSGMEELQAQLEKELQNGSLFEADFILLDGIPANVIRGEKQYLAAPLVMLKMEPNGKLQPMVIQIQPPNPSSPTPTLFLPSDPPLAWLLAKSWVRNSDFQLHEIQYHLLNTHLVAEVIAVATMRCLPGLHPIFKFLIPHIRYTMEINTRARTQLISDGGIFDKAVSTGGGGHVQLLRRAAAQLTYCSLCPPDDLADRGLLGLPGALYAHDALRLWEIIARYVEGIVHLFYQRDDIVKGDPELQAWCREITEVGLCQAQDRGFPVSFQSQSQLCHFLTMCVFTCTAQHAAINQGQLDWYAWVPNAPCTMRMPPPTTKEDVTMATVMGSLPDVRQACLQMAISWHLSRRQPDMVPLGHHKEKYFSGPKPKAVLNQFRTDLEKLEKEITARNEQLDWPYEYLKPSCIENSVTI
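Purified human 12hLO (150 nM final) in 25 mM Hepes, 0.01% Triton X-100, pH 7.0 was preincubated 15 min at room temperature with compound. Then 40 uM arachidonic acid was added, 30 min. Hydroperoxide was read by Fe-XO absorbance ratio 573/405 nm.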
LDHA block = qHTS assay for inhibitors of human lactate dehydrogenase; L-lactate dehydrogenase A chain (Homo sapiens), P00338; purified LDHA, NADH/diaphorase-resazurin fluorescence; active compounds read low; activity change, % (values are at about 110 or 230 µM); 0.15% of 480,000 active; AID 1347041, 2019; in the data active = activity change below about -30%; inconclusive = mostly about -25% to -30%;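 note: plate controls were DMSO wells for no effect and wells without enzyme for full effect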
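Enzyme activity of human lactate dehydrogenase 5 (2 nM; 0.06 mM NADH, 0.2 mM pyruvate, 5 min, RT) is measured via a resazurin/diaphorase fluorescence readout of residual NADH.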
A549 tox = Nrf2 qHTS screen for inhibitors: counterscreen for cytotoxicity; AID 504648, 2011; A549 ARE-Fluc cells, CellTiter-Fluor viability, 18-24 h; Potency, µM (doses to about 46 µM), without a hit: top-dose activity change, negative = cytotoxicity, hits mostly inhibitors; 0.16% of 390,000 active; note: potency is the fitted concentration of half-maximal effect; % is set by controls: 0 for no effect and ±100 for the full control effect
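A549 ARE_Fluc cells in 5% FBS OPTI-MEM were exposed to compounds in concentration-response for 18-24 h at 37 deg C. Viability was read by CellTiter-Fluor fluorescence (Ex 405/Em 525) after 30 min, before the luciferase read.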
IDH1 R132H inh = qHTS for Inhibitors of mutant isocitrate dehydrogenase 1 (IDH1): qHTS | Potency, µM (doses to about 76.6 µM), without a hit: top-dose activity change, negative = inhibition, hits mostly inhibitors | IDH1-R132H enzyme, NADPH consumption, diaphorase/resazurin fluorescence | 0.093% of 390,000 active | Isocitrate dehydrogenase [NADP] cytoplasmic (Homo sapiens), O75874 | AID 602179, 2012; note: potency is the fitted concentration of half-maximal effect; % is set by controls: 0 for no effect and ±100 for the full control effect; nearly all actives have a fitted effect of over 65% in size
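IDH1-R132H (0.5 ug/mL dispensed) in pH 7.5 Tris buffer was preincubated 30 min with compound, then given a substrate mix of 0.016 mM NADPH and 2 mM alpha-KG for 80 min at room temperature; remaining NADPH was read by diaphorase/resazurin fluorescence.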
Nrf2 activator = qHTS of Nrf2 Activators; AREc32 ARE-luciferase reporter (MCF7-derived line), luminescence, 24 h; Potency, µM (doses to about 46.1 µM), for the others: at the top dose activation, actives largely listed as activators; 0.31% of 410,000 active; AID 624171, 2012; note: potency is the fitted concentration of half-maximal effect; % of control where 0% means no effect; nearly all actives have a fitted effect of over 65% in size
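Nrf2 activation is followed as ARE-luciferase induction in the AREc32 line after one day of compound treatment; luminescence is read with Steady-Glo.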
Nrf2 inh = Nrf2 qHTS screen for inhibitors; Potency, µM (highest dose often 46 µM), inactives show at the highest dose activity change, negative = inhibition, most hits filed as inhibitors; AID 504444, 2011; 2.1% of 360,000 active; A549 ARE-Fluc reporter, luciferase luminescence, 18-24 h; note: potency is the fitted concentration of half-maximal effect; % is set by controls: 0 for no effect and ±100 for the full control effect; nearly all actives have a fitted effect of over 60% in size
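Reporter: ARE-Fluc in A549. Exposure: 18-24 h, 37 °C, 5% CO2, 5% FBS OPTI-MEM. Readouts: fluorescent cytotoxicity (CellTiter-Fluor), then luminescent Nrf2 signal after BugLite.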
The depositor's hits bear a star; ? = inconclusive; . = no result shown; ! = repeats disagree; [ ] = dose if it differs, or a comment. Unless noted, calls come from the whole dose curve; as a rule, active = well fitted curve in the direction sought with a large enough effect; inconclusive = small, poorly fitted or top-dose-only effect, or another doubt; inactive = no such curve, though single readings can be large; an effect the other way counts as inactive or inconclusive.

SMILES	12-LOX inh	LDHA block	A549 tox	IDH1 R132H inh	Nrf2 activator	Nrf2 inh
COc1ccc(OC)c2sc(N(CCCN(C)C)C(=O)CCS(=O)(=O)c3ccccc3)nc12	-9%	4	2%	-3%	0%	2%
CCNC(=O)C1CCCN(C(=O)c2cccs2)CC1 (centres undefined)	23%	-9	.	.	0%	.
Cc1c(C(=O)NCc2ccco2)oc2ccccc12	-17%	-8	5%	0%	14µM*	2%
CN(Cc1nc2scc(-c3ccc(F)cc3)c2c(=O)[nH]1)Cc1ccco1	9%	12	.	.	.	.
CCc1ccc(-c2csc(NC(=O)C3=NN(c4ccccc4)C(=O)CC3)n2)cc1	-18%	1	-3%	-7%	4%	18µM*
Cc1noc(C)c1CSc1nc2sc3c(c2c(=O)n1C)CCCC3	15%	-9	?	-2%	-1%	?
CN(c1ccc(C(=O)Nc2ccc(S(=O)(=O)N3CCCC3)cc2)cc1)S(C)(=O)=O	-10%	3	-26%	-1%	0%	9.2µM*
COc1ccc(CNc2nc3c(c(=O)[nH]c(=O)n3C)n2Cc2cccc(C)c2)cc1	0%	0	.	.	.	.
Cc1ccc(NS(=O)(=O)c2ccc(Cl)c(NC(=S)NC(=O)C3CCCCC3)c2)cc1Cl	13µM*	-7	-88%	-9%	-2%	?
C=C1C(=O)O[C@H]2[C@H]1[C@H](OC(=O)/C(C)=C\C)C[C@]1(CO1)[C@@H]1[C@H](OC(C)=O)C=C(C)[C@]21O	4%	4	-5%	-5%	16µM*	-4%
CC(C)COc1ccc(C(=O)N(CC(=O)Nc2ccccc2C(F)(F)F)Cc2ccco2)cc1	-40%	-6	?	8%	3%	18µM*
O=C(NC12CC3CC(CC(C3)C1)C2)C1CCN(S(=O)(=O)Cc2ccccc2)CC1	-14%	-2	.	.	.	.
c1ccc(-c2c(SSc3c(-c4ccccn4)c(-c4ccccn4)n4ccccc34)c3ccccn3c2-c2ccccn2)nc1	?	2	.	.	.	.
CN1c2cc(Cl)ccc2-c2nc(SCC(=O)Nc3ccc(F)cc3F)ncc2S1(=O)=O	-29%	-2	-17%	-19%	-1%	16µM*
CC1=NOC(=O)/C1=C/c1ccc(O)cc1	16µM*	-2	-2%	-4%	0%	-3%
CC1CC=CC2C1C(=O)N(Cc1ccccc1)C2c1ccc(C(F)(F)F)cc1 (centres undefined)	.	.	7%	.	.	8%
CC1=CC(=O)C=CC1=Nc1ccc(N(C)C)cc1	7.9µM*	27	.	.	-5%	.
C/C(=N\NC(=O)c1cc2c(s1)CCC(C)C2)c1ccc[nH]1 (centres undefined)	19%	-5	12%	-3%	5%	?
O=c1cc(CN2CCN(Cc3ccc(F)cc3)C(CCO)C2)[nH]c2ccccc12 (centres undefined)	35µM*	-10	0%	-3%	-1%	3%
Cn1cccc1/C=C1\SC(=S)N(NC(=O)c2ccccc2O)C1=O	-15%	-1	-8%	2%	0%	-1%
COc1ccc2[nH]c(=O)c(-c3nnn(-c4ccccc4)n3)cc2c1	-2%	2	7%	-4%	0%	18%
CCN1c2cc(C(=O)Nc3cccc(C(F)(F)F)c3)ccc2C(=O)N2CCCCCC21 (centres undefined)	0%	.	.	.	.	.
COc1ccc(-c2nc3ccccn3c2NCc2ccc3c(c2)OCO3)cc1	-4%	0	10%	1%	0%	30%
Cc1cccc(NC(=O)CN2CCc3cc4c(cc3C2C)OCCCO4)c1 (centres undefined)	7%	-2	-17%	-8%	0%	23µM*
CCCOc1ccccc1/C=C1/C(=O)ON=C1C	40µM*	-2	-1%	-3%	0%	-11%
CCN(CC(=O)NCc1cccs1)C(=O)CCC(=O)c1ccc(C)cc1	28µM*	-2	-9%	2%	0%	18%
O=S(=O)(c1ccc(-c2csc(-c3cccnc3)n2)cc1)N1CCCCC1	?	-5	-15%	0%	0%	21µM*
